Measured values from PubChem BioAssay AID687001 (Broad Institute, 2013).
Measured potencies and affinities stand elsewhere. The source made the active and inactive calls.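 Rule for the calls: active = signal-lowering compounds whose fitted half-maximal concentration is at or below twice the top tested dose in every run; inconclusive = runs disagree, flat 30 to 70% inhibition, or poor curve fit; inactive = the rest.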

Target: Protein S100-A4 (Homo sapiens) (UniProt P26447)
Test: S100A4-myosin IIA binding inhibitor potency, dose response, biochemical, fluorescence polarization, cherry-picked hits (AID 687001)
Settings: FP, S100A4/TAMRA-myosin IIA peptide binding; series mostly up to 11 µM

Protein S100-A4 (Homo sapiens), sequence (P26447 whole entry, looked up): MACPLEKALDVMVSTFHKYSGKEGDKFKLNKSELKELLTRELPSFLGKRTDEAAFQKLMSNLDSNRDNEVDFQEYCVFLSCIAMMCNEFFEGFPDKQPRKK

outcome, inactive:
CC(C)CC(=O)Nc1c2c(nn1-c1ccc(F)cc1)CS(=O)C2 (centres undefined)
Nc1c(C(=O)Nc2ccc3c(c2)OCCO3)nnn1Cc1ccc(F)cc1
Cc1cc2ccccc2n1CCNC(=O)Cc1cccc2ccccc12
CC(C)(C)c1cc(CCC(=O)N2CCC2)cc(C(C)(C)C)c1O
Cc1ccc(-c2ccc(=O)n(Cc3ccc(F)cc3)n2)cc1
CC(C)NC(=O)N(C)C[C@H]1Oc2ccc(NS(=O)(=O)c3ccc(F)cc3)cc2C(=O)N([C@H](C)CO)C[C@@H]1C
O=C(Cc1ccccn1)N[C@@H]1CC[C@@H](CCNS(=O)(=O)c2cccc(F)c2)O[C@H]1CO
CCCNC(=O)[C@@H]1[C@@H](CO)[C@@H]2Cn3c(cccc3=O)[C@H]1N2CCC(F)(F)F
Cc1cc(OCC(=O)NCCc2c[nH]c3ccccc23)c2c(C)cc(=O)oc2c1
O=C(/C=C/c1cc(Br)ccc1F)OCC(=O)N1CCOCC1
NC(=O)c1nsc(C(=O)N(c2ccccc2F)C(C(=O)NCc2ccccc2)c2ccc(O)cc2)c1N (centres undefined)
CO[C@H]1CC[C@H]2CCOc3c(C#N)cccc3C(=O)N(C)C[C@H](c3ccccc3)CC(=O)N(C)C[C@H]1O2
COc1cccc(NC(=O)CN(C)C(=O)c2ccc(N3CCCCC3)c([N+](=O)[O-])c2)c1
COc1ccccc1-c1ccc2c(c1)O[C@H](CN(C)C(C)=O)[C@@H](C)CN([C@@H](C)CO)S2(=O)=O
CC(C)C#Cc1ccc2c(c1)O[C@@H](CN(C)C(=O)NC(C)C)[C@H](C)CN([C@H](C)CO)S2(=O)=O
COc1ccc(S(=O)(=O)Nc2cccc3c2O[C@@H](CN(C)S(=O)(=O)c2c(C)noc2C)[C@H](C)CN([C@@H](C)CO)C3=O)cc1
O=C(O)c1ccc2c(c1)C(=O)N(c1cccc3ccccc13)C2=O
CCOC(=O)c1cc(C)sc1/N=C/C1C(=O)CCCC1=O
C[C@@H]1CN([C@H](C)CO)C(=O)c2cc(NS(=O)(=O)c3ccc(Cl)cc3)ccc2O[C@@H](C)CCCCO[C@H]1CN(C)Cc1ccc(Cl)c(Cl)c1
Cn1c(=O)oc2cc(S(=O)(=O)NCc3ccc(Cl)cc3)ccc21
CC(=O)N1CCCCN2[C@@H](CO)[C@H](c3ccc(-c4cccc(C(=O)N(C)C)c4)cc3)[C@@H]2C1
CN(C)S(=O)(=O)c1ccc(NC(=O)CN2CCN(c3ccccn3)CC2)cc1
O=S(=O)(NC(=NCc1ccccc1)c1ccccc1)c1ccccc1
CC(C)OCCCNC(=O)c1ccccc1NC(=O)C1=CSCCO1
CCc1ccc(CNC(=O)C2CCN(S(=O)(=O)N3CCC(C)CC3)CC2)cc1
N#C[C@@H]1[C@H](c2ccccc2C2=CCCCC2)[C@H](CO)N1C(=O)NC1CCCC1
COCCNC(=O)C1CCCN(Cc2ccc(C(C)C)cc2)CC1 (centres undefined)
CCCCOc1ccc(S(=O)(=O)N2CCN(c3ccc(N4CCN(CC)CC4)nn3)CC2)cc1
CC(=O)N1CC(=O)N2[C@H](CO)[C@@H](c3ccc(-c4ccc(C#N)cc4)cc3)[C@H]2C1
COc1cc(O)c(C(=O)O)c(CCc2ccccc2)c1
CCCCn1c(O)c(/C=C2\C=Nc3ccccc32)c(=O)[nH]c1=O
Fc1ccc(Nc2nc(N3CCOCC3)nc(N3CCOCC3)n2)cc1
C[C@@H]1CN([C@H](C)CO)C(=O)c2cccc(NC(=O)CCCCCC(=O)Nc3ccccc3N)c2O[C@H]1CN(C)S(=O)(=O)c1cccs1
Cc1ccnc(NC(=O)C(C)N2C(=O)c3ccccc3S2(=O)=O)c1 (centres undefined)
CCCNC(=O)N1CC(=O)N2[C@H](CO)[C@@H](c3ccc(-c4ccc(F)cc4)cc3)[C@H]2C1
O=C(CNC(=O)c1ccc(Cl)cc1Cl)OCc1cn2cc(Br)ccc2n1
O=C(Nc1ccc(F)cc1)N1CCCCN2[C@H](CO)[C@H](c3ccc(C#Cc4ccccn4)cc3)[C@H]2C1
COC(=O)C[C@@H]1CC[C@H](NC(=O)c2cnccn2)[C@@H](CO)O1
S=c1[nH]nc(Nc2cccc3ccccc23)s1
